Only some compounds are listed: those with a hit (about 11% of all), similar ones and a draw of the others.
USP30 block = inhibitors of human USP30 deubiquitinase | Q70CQ3 | purified USP30, Ub-rhodamine cleavage fluorescence | inhibition, % at 25 µM | 47,000 compounds, 5.3% hits
USP17 block = blocks human USP17 ubiquitin-rhodamine cleavage; purified USP17, Ub-rhodamine cleavage fluorescence, 3 h; A8MUK1; AID 1645855; inhibition, % at 50 µM; 47,000 compounds, 6.5% hits
OTUD3 inh = inhibitors of human OTUD3 deubiquitinase. Q5T2D3. purified OTUD3, Ub-rhodamine fluorescence, 2 h. inhibition, % at 25 µM. 47,000 compounds, 0.7% hits
Target sequence (Q5T2D3 whole entry, looked up): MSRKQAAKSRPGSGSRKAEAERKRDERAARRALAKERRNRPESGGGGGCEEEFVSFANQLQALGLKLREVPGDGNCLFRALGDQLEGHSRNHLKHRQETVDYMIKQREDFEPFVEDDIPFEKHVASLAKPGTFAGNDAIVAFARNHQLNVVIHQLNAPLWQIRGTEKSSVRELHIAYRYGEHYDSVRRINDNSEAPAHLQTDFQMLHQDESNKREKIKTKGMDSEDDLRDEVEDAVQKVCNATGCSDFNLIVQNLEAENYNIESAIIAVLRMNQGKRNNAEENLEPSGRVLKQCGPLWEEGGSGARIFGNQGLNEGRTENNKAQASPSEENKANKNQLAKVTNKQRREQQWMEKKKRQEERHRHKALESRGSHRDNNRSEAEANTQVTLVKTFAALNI
USP28 inh = blocks human USP28 ubiquitin-rhodamine cleavage | inhibition, % at 25 µM | purified USP28, Ub-rhodamine cleavage fluorescence, 30 min | 47,000 compounds, 3% hits
The depositor's hits bear a star; . = not tested or not shown. Cut-off read from the data, not from the text of the source: active = inhibition above about 30%; inactive = the rest.

SMILES	USP30 block	USP17 block	OTUD3 inh	USP28 inh
Cc1oc(-c2ccc(NC(=O)C3CCCO3)cc2)nc1Cn1cccn1 (centres undefined)	-51	-24	-18	-1
Cc1noc(C)c1S(=O)(=O)Nc1ccc(C(=O)Nc2ccc3c(c2)OCCO3)cc1	0	13	0	85*
Cc1ccc(NC(=O)Cn2cnc3c(nnn3-c3ccc(Cl)cc3)c2=O)cc1	-41	-9	-7	-11
CCc1ccc(NC(=O)Cn2c(C)cc(=O)n3nc(C(F)(F)F)nc23)cc1	3	4	-2	-3
Cc1nccnc1CCC1COCCN1C(=O)c1n[nH]c2ccccc12 (centres undefined)	-68	-29	-22	-25
COc1ccccc1C(=O)Oc1ccc(-c2ccc(C#N)cc2)cc1	8	49*	5	5
O=C(OCC(=O)N1CCC(Cc2ccccc2)CC1)c1ccc2c(c1)S(=O)(=O)N=C1CCCCCN12	49*	2	7	21
CC(=O)N1Cc2ccccc2CC2(CCN(Cc3ccccn3)CC2)C1	5	1	5	3
Cc1[nH]nc(NC(=O)C2COc3ccccc3O2)c1-c1ccccc1 (centres undefined)	25	39*	37*	53*
CC(C)c1nc(CNC(=O)C2CCCCC2)no1	10	37*	4	6
Cc1nc(-c2ccc(C(=O)Nc3cccc(F)c3)cc2)cs1	-20	12	1	14
Cn1nc(C(C)(C)C)cc1C(=O)Nc1ccccc1-c1ccccc1	-18	1	-2	-6
CC(=O)Nc1ccc(S(=O)(=O)N2CCCC2c2ccccc2)cc1 (centres undefined)	8	3	3	0
Cc1ccc(C)c(Cn2nnc3c(=O)[nH]c(C4CCN(S(=O)(=O)c5ccc(S(=O)(=O)N6CCOCC6)cc5)CC4)nc32)c1	33*	40*	27	15
CCC1=C(c2ccc(C)cc2)S(=O)(=O)NC1=NCC(=O)NCc1cccc(C)c1	15	44*	14	20
CC(=O)N1CC2(CCN(S(=O)(=O)c3ccccc3)CC2)C2(CCN(C)C2=O)C1 (centres undefined)	0	2	18	11
Cc1noc(-c2cccc(=O)n2CC(=O)Nc2ccc(C)c(C)c2)n1	14	71*	5	7
Cc1ccc2c(c1)OCC(=O)N2Cc1nc(-c2cccc(F)c2)no1	35*	13	27	26
COc1ccc(CNC(=O)CCn2c(=O)c3sccc3n(Cc3cccc([N+](=O)[O-])c3)c2=O)cc1	13	11	14	11
Cc1c(OCc2ccccc2)noc1C1CCN(C(=O)C(C)C)CC1	.	8	1	.
Cc1cc2ncc3c(n2n1)CCN(c1ccc([N+](=O)[O-])cc1)C3	-237	33*	-43	-3
Cc1nccnc1CCC1COCCN1C(=O)c1ccc2n[nH]nc2c1 (centres undefined)	31*	5	7	7
NS(=O)(=O)c1ccc(CCNc2ccn3nc(-c4ccccc4)cc3n2)cc1	23	31*	-19	-4
O=C(CSc1nnc2ccc(-c3ccc4c(c3)OCO4)nn12)NCC1CCCO1 (centres undefined)	42*	.	23	10
CC(=O)NCC(=O)N1CCC[C@@H]2[C@H]1CCCCc1ccccc1OCC(=O)N2C	12	0	4	5
SMILES	USP30 block	USP17 block	OTUD3 inh	USP28 inh
COC(=O)c1ccc(N2CCN(C(=O)c3ccccc3)CC2)c(NC(=O)c2cc(OC)c(OC)c(OC)c2)c1	0	9	-10	0
Cc1ccccc1CC(=O)N1CCC(n2c(=O)n(C)c3cncnc32)C1 (centres undefined)	3	6	8	8
C=CCN1C(=O)C2(CC(=O)Nc3c2cnn3-c2ccc(C)c(C)c2)c2cc(Cl)ccc21 (centres undefined)	0	1	4	14
O=C(Cn1c(=O)c2ccccc2c2ccccc21)Nc1ccc2c(c1)OCO2	82*	53*	33*	31*
CS(=O)(=O)c1ccc(-c2nnnn2-c2ccc(F)cc2F)c(Cl)c1	2	0	1	1
Cc1ccc(NC(=O)COC(=O)Cn2cnc3c2c(=O)n(C)c(=O)n3C)cc1F	0	-1	-2	6
Cc1scc2nc(C(=O)Nc3ccc4c(c3)OCO4)nc(N3CCOCC3)c12	19	23	-128	32*
O=C(Nc1ncc2c(n1)CC(c1ccc(Cl)cc1)CC2=O)c1ccco1 (centres undefined)	-1	15	-3	4
O=C(COc1ccccc1-c1nnc(-c2ccccc2)o1)Nc1ccccc1F	26	46*	1	0
Cc1cc2c(cc(C(=O)NC3CC3)n2C)s1	-29	-4	3	1
COc1ccc(C)cc1NS(=O)(=O)c1ccc2c(c1)NC(=O)CC(=O)N2	-200	1	10	11
COC(=O)c1ccc(Nc2c(C#N)cnc3ccc(Cl)cc23)cc1	33*	17	7	10
O=C(CCc1ccccc1)Nc1nnc(-c2ccc(Br)cc2)s1	22	.	27	3
O=C(Cn1c(-c2nc(-c3ccccc3)no2)cccc1=O)Nc1ccccc1	22	34*	5	7
O=C(NCc1ccccc1)c1ccccc1OCc1ccc2c(c1)OCO2	35*	31*	19	3
Cn1c(=O)c(C2CCCCC2O)nc2c(OCc3ccccc3)nc(N)nc21 (centres undefined)	-46	42*	5	-10
COc1ccc2nc(C)cc(OCC(=O)Nc3cc(C)cc(C)c3)c2c1	20	36*	-5	-11
COc1ccc(S(=O)(=O)N(Cc2ccco2)Cc2cc3ccccc3[nH]c2=O)cc1	42*	11	-7	28
COc1ccc(S(=O)(=O)N2CCCCCC2c2sccc2C)cc1 (centres undefined)	30*	19	21	-18
COc1cccc(-c2ocnc2C(=O)Nc2cc(C)ccc2C)c1	0	-8	1	-17
Cc1ccc(NC(=O)Nc2cccn3nc(C)nc23)cc1	14	1	1	47*
Cc1ccc(CN2Cc3cc4ccccc4nc3OC2=O)o1	13	42*	4	7
CC(=O)Nc1ccc(S(=O)(=O)N2CCCC(C(=O)NCCc3ccccc3)C2)cc1 (centres undefined)	-7	1	-7	-9
Cc1ccc(CNC(=O)CCc2nnc3c(=O)n(-c4cc(C)cc(C)c4)ccn23)cc1	-6	24	17	7
O=C1c2ccccc2NC2(C(=O)Nc3ccc(Br)cc32)N1c1ccccc1 (centres undefined)	19	24	76*	86*
CCn1cc(NC(=O)CC2CCNCC2)cn1	1	9	1	-12
Cc1ccccc1OCCN1C(=O)C2CN(C(N)=O)CCN2C1=O (centres undefined)	31*	12	13	14
O=C(CC1CCCCC1)Nc1cc(F)c2nc(N3CCOCC3)ccc2c1	-63	40*	-21	-22
Cc1ccc(NC(=O)COC(=O)Cn2cnc3c2c(=O)n(C)c(=O)n3C)cc1	3	4	5	8
